Our source for the cytotoxicity values is PubChem BioAssay AID430 (Sanford-Burnham Center for Chemical Genomics, 2006).

The structures appear in SMILES notation. Out of some 63,000 compounds screened, about 1,100 (1.7%) were called active. No stated cut-off is given here; in the data, active means cytotoxicity above about 50%; inactive means the rest. This excerpt belongs to a sample that is enriched for actives. Entries with a potency or affinity are not part of this list.

A short description of the experiment: cytotoxicity in HPDE-C7 cells, cell-based, fluorescence, HTS (AID 430).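 Further: cells exposed to compound for 48 hours before viability readout; 0% = vehicle and 100% = reference cytotoxic drug.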 The conditions noted are these: HPDE-C7 pancreatic duct cells viability, at 10 µM, active compounds read high.
Turning to `O=C(Oc1cccc2cccnc12)c1cccc(-n2cnnn2)c1`, the cytotoxicity was 20.3% (inactive). As to `COc1ccc(C2=NOC(C(=O)NCc3ccco3)C2)cc1OC` (centres undefined), the cytotoxicity was 38.7% (inactive).

On to `COC(=O)c1sc(NC(=O)Cc2cccs2)nc1C`, for which the cytotoxicity is -9.1% (inactive). With `C=CCOc1nc2c(c(=O)n(C)c(=O)n2C)n1Cc1ccc(Cl)cc1`, the cytotoxicity is 59.6% (active). To `CCCCCC(=O)N1CCN(c2ccc(C(C)=O)cc2F)CC1` belongs -3.3% (inactive); to `Fc1ccc2[nH]c3c(N4CCN(c5ccccc5)CC4)ncnc3c2c1`, 10.8% (inactive). Take `Cc1ccccc1C(=O)N1CCN(c2ccc(NC(=O)c3ccco3)cc2Cl)CC1`: the cytotoxicity was 11.7% (inactive). `COc1cc(NS(=O)(=O)c2ccc(C)cc2C)cc(OC)c1OC`: the cytotoxicity was 37% (inactive). `Cc1cc(C(=O)Nc2nc3c(s2)CCCC3)cs1`: the cytotoxicity is -5.9% (inactive). To `N#CCSc1nc2cc(C(=O)N3CCC(C(N)=O)CC3)ccc2c2nc3ccccc3n12` belongs 75.7% (active). As for `COc1ccccc1NCCC(=O)OCC(=O)Nc1ccc(Cl)cn1`, the cytotoxicity is 10.3% (inactive). To `Cc1ccc(Cl)cc1N1CCN(Cc2nnnn2C2CCCCC2)CC1` belongs -16% (inactive); to `COc1ccc2nc(Nc3nc(C)c(C(C)=O)s3)sc2c1`, 18.2% (inactive); to `N#Cc1c(NC(=O)CN2CCOCC2)oc(-c2ccccc2)c1-c1ccccc1`, -0.2% (inactive). In the case of `CCCc1[nH]nc2c1C(c1ccccc1OC)C(C#N)=C(N)O2` (centres undefined), the cytotoxicity was 4.9% (inactive). Consider `c1coc(CNc2ncnc3sc4c(c23)CCCCC4)c1`, for which the cytotoxicity is -10.2% (inactive). `Oc1ccccc1C1Nc2cccc3cccc(c23)N1`: the cytotoxicity is -21.5% (inactive). The same measure for `Cc1ccc(S(=O)(=O)C2(C(=O)N3CCCCCC3)CC2)cc1`: 6% (inactive). Regarding `O=C(CSc1nnc(SCc2ccc(Cl)cc2)s1)N1CCN(C(=O)c2ccco2)CC1`, the cytotoxicity is -25.8% (inactive). On to `CCC(C)NC(=O)c1c(N)n(/N=C/c2cccnc2)c2nc3ccccc3nc12` (centres undefined), for which the cytotoxicity was 41.4% (inactive). The same measure for `O=C(c1ccccc1)c1ccc(OCC(O)CN2CCOCC2)cc1` (centres undefined): 6.6% (inactive). Consider `Cc1cc(C(=O)CSc2nnc(Nc3ccccc3)s2)c(C)n1CC1CCCO1` (centres undefined), for which the cytotoxicity is 2.6% (inactive). The same measure for `Cc1ccc(NC(=O)CSc2nnc(-c3ccco3)c(-c3ccco3)n2)cc1`: 82.6% (active); for `Cc1cc(-c2ccccc2)c2c3c(cn2n1)c(=O)n(C)c(=O)n3C`: 2.6% (inactive).

In the case of `Nc1c(C(=O)NC2CCCCC2)c2nc3ccccc3nc2n1/N=C/c1ccco1`, the cytotoxicity is 5.1% (inactive). The same measure for `Cc1ccc(S(=O)(=O)Nc2ccc3nc(N)sc3c2)cc1`: -16.3% (inactive); for `CCOC(=O)c1csc(NC(=O)CSc2nnnn2-c2ccc(OCC)cc2)n1`: -21.4% (inactive); for `CC(C)N1C(=O)CCC1C(=O)NC1CCCC1` (centres undefined): -3.8% (inactive). With `CCOC(=O)c1sc(NC(=O)CCSC)nc1C`, the cytotoxicity was 26.2% (inactive). `COc1ccc(NC(=O)CSc2nnc(-c3ccccc3C)n2N)cc1OC`: the cytotoxicity is -3.3% (inactive). To `COc1ccc(-c2noc(CCC(=O)N3CCN(c4cc(C)ccc4C)CC3)n2)cc1` belongs 11.6% (inactive); to `CCc1c(C)nc2ncnn2c1NCCc1ccc(OC)c(OC)c1`, 4.7% (inactive); to `Cn1c(CNc2ccccc2)nc2ccccc21`, -11.4% (inactive). In the case of `CCc1ccc2c(COn3nnc4ccc(S(=O)(=O)N(C)C)cc43)cc(=O)oc2c1`, the cytotoxicity was 59.1% (active). Turning to `COCC(=O)Nc1cc(OC)c(Cl)cc1OC`, the cytotoxicity was -1.4% (inactive). The same measure for `CC(OC(=O)c1cccc(NS(C)(=O)=O)c1)C(=O)Nc1ccc(N2CCOCC2)cc1` (centres undefined): -30.2% (inactive); for `COc1ccccc1NC(=O)c1nc[nH]c1C(=O)Nc1ccccc1OC`: 17% (inactive); for `Oc1ccc(CNc2ccccc2F)c2cccnc12`: -4.7% (inactive). To `Cc1cc(=O)[nH]c(SC/C=C/c2ccccc2)n1` belongs -13.4% (inactive); to `C=CCN1C(=O)c2ccccc2Sc2ccc(C(=O)N3CCN(C)CC3)cc21`, -17.1% (inactive).

On to `COc1ccc(N2CC(O)=C(c3nc4ccccc4s3)C2=N)cc1`, for which the cytotoxicity is 5.8% (inactive). With `Cc1[nH]nc2c1C1(CCN(Cc3ccccc3)CC1)C(C#N)=C(N)O2`, the cytotoxicity was -9.5% (inactive). Regarding `CCc1nnc(NC(=O)c2ccc(S(=O)(=O)N(CCOC)CCOC)cc2)o1`, the cytotoxicity was -20.2% (inactive). For `Cc1nc(N2CCCC2)c2nnn(Cc3ccccc3Cl)c2n1`, the cytotoxicity is -10.9% (inactive). Regarding `Cc1nc2ccccc2c(=O)n1/N=C/c1ccc(O)cc1`, the cytotoxicity is 33.8% (inactive). The same measure for `N#CCSc1nnc(COc2cccc3ccccc23)n1-c1ccccc1`: 37.6% (inactive); for `CCOc1ccc(-c2nc(N)ncc2-c2ccccc2)c(O)c1`: 2.3% (inactive); for `Cc1nc(NC2=NCN(C3CCCCC3C)CN2)nc2ccccc12` (centres undefined): -2.8% (inactive). As to `Cn1c(=O)c2cc(S(=O)(=O)NCCC(=O)N3CC=C(c4ccccc4)CC3)ccc2n(C)c1=O`, the cytotoxicity was -11.2% (inactive). In the case of `COC(=O)c1ccc(C(=O)OC)c(NC(=O)c2cnc3n(c2=O)CCS3)c1`, the cytotoxicity is -7.2% (inactive). Turning to `COc1ccccc1C(=O)Nc1nc2ccc(S(C)(=O)=O)cc2s1`, the cytotoxicity is 2.7% (inactive).

`O=C(c1ccc2c(c1)OCO2)N1CCCc2ccccc21`: the cytotoxicity is -12.5% (inactive). In the case of `COc1ccc(N2CC(C(=O)NCCCN3CCOCC3)CC2=O)cc1` (centres undefined), the cytotoxicity is 3.4% (inactive).

Consider `CC1CCCCN1S(=O)(=O)c1ccc(C(=O)Nc2nnc(-c3ccccc3Cl)o2)cc1` (centres undefined), for which the cytotoxicity is 57.4% (active). Regarding `O=S(=O)(c1ccc2c(c1)nc1n2CCC1)N1CCOCC1`, the cytotoxicity is 30.9% (inactive). With `Cc1nnc(Nc2ccc(C(=O)NCCO)cc2)c2ccccc12`, the cytotoxicity is 8.6% (inactive).

`CCSc1nnc(NC(=O)CN(C)S(=O)(=O)c2ccc(F)cc2)s1`: the cytotoxicity is -4.8% (inactive). The same measure for `Cc1ccc(Oc2ccc(S(=O)(=O)N3CCOCC3)cc2C(N)=O)c(-n2nc3ccccc3n2)c1`: 53.1% (active); for `CC(C)C(=O)NC(c1ccco1)c1ccc2cccnc2c1O` (centres undefined): -17.7% (inactive). To `O=C(OCc1nc2ccccc2s1)C1CCN(C2=NS(=O)(=O)c3ccccc32)CC1` belongs 1.1% (inactive); to `CC(C)OCCCNC(=O)c1c(N)n(/N=C/c2ccccn2)c2nc3ccccc3nc12`, 28.4% (inactive); to `C=CCn1c2ccccc2c2nnc(SCCCn3c(=O)[nH]c4ccccc43)nc21`, 89.5% (active). Turning to `COc1cccc(-c2nc(N3CCCCC3)c3ccccc3n2)c1O`, the cytotoxicity is -7.5% (inactive). To `CCOC(=O)c1c(C)[nH]c(C(=O)OCC(=O)N2CCc3ccccc32)c1C` belongs -15.4% (inactive).
